TGFb SMAD3 inh – TGF-b pathway inhibition | AID 588855 | 410,000 tested, 1.2% active | HepG2 CAGA-GFP TGF-b/SMAD3 reporter, GFP fluorescence, 18 h; TGF-beta stimulated, 500 pg/mL final | Potency, µM (doses to about 46.1 µM), for inactives: at the highest dose activity, negative = inhibition, hits mostly inhibitors; note: % is set by controls: 0 for no effect and ±100 for the full control effect; nearly all actives have a fitted effect of over 65% in size
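TGF-beta reporter screen: HEPG2 CAGA-GFP, 1% FBS, 500 pg/mL TGF-beta final, 18 h; per-cell GFP summed per well; curves fitted and categorized by class.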
TDP1 cell noCPT – qHTS for Inhibitors of human tyrosyl-DNA phosphodiesterase 1 (TDP1): qHTS in cells in absence of CPT. DT40 Tdp1-/- hTDP1 cells, no CPT, ATP luminescence, 48 h. Potency, µM (top dose mostly 46.2 µM), without a hit: at the top dose activity change, negative = growth inhibition, hits mostly inhibitors. 420,000 tested, 15% active. AID 686978, 2013; note: % is set by controls: 0 for no effect and ±100 for the full control effect; nearly all actives have a fitted effect of over 55% in size
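Seeded 400 DT40-hTDP1 cells/well (vehicle DMSO, no 20 nM CPT); pinned compounds; ≥48 hr at 37 °C; CellTiter-Glo luminescence as viability measure.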
HepG2 viability – HepG2 cytotoxicity, counter-screen for TGF-b inhibitors. HepG2 CAGA-GFP viability, ATP luminescence, 18 h. Potency, µM (highest dose often 46.1 µM), inactives show at the highest dose activity change, negative = cytotoxicity, actives largely listed as cytotoxic. 410,000 tested, 0.76% active
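CellTiter-Glo luminescence gave cytotoxicity after 18 hours at 37 degrees C. The cells were HepG2 CAGA-GFP in 1% FBS DMEM, stimulated with 500 pg/mL TGF-beta after compound addition. %Activity was normalised to no-cell wells (complete cell-killing) and DMSO (no toxicity), and curves were fitted and classified.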
HT1080NT lethal – kills 2HG-producing HT-1080-NT fibrosarcoma cells. HT-1080-NT fibrosarcoma viability, CellTiter-Glo ATP luminescence, 48 h. Potency, µM (titrated, usually from 46.1 µM), for inactives: top-dose activity, negative = less viability, usual class: cytotoxic. 360,000 tested, 1.6% active. AID 686970;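 note: NT is the 2HG producing partner of a matched IDH1 knockdown line; 0% = DMSO-treated cells and -100% = media-only wells without cells; nearly all actives have a fitted effect of over 55% in size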
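HT-1080-NT; 750 cells/well; 5% FBS RPMI; 48 h compound, 37 degrees C; CellTiter-Glo luminescence; curve fitting and curve-class assignment.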
TDP1 cell CPT – growth inhibition of DT40 Tdp1-/-;hTDP1 cells with camptothecin (screen for TDP1 inhibitors) | Potency, µM (doses to about 46.2 µM), inactives show top-dose activity change, negative = growth inhibition, hits mostly inhibitors | AID 686979 | chicken DT40 Tdp1-/-;hTDP1 cells + 20 nM CPT, ATP luminescence, 48 h | 420,000 tested, 12% active; note: % is set by controls: 0 for no effect and ±100 for the full control effect; nearly all actives have a fitted effect of over 55% in size
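Chicken DT40 Tdp1-/- cells complemented with human TDP1, 400 cells/well, exposed to compounds plus 20 nM camptothecin for at least 48 h at 37 C; viability read as ATP content by CellTiter-Glo luminescence.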
HT1080 IDH1KD tx – HT-1080 IDH1 knockdown cell toxicity (counter line). HT-1080 IDH1 knockdown viability, ATP luminescence, 48 h. Potency, µM (highest dose often 46.1 µM), inactives show at the highest dose activity, negative = toxicity, actives largely listed as cytotoxic. 360,000 tested, 2% active. AID 686971;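 note: 0% = DMSO wells and -100% = cell-free medium wells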
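Cytotoxicity counter-line: IDH1KD HT-1080, 48 h, CellTiter-Glo. Curves classed by r2, magnitude and activity.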
An asterisk follows results filed as active. Sampled rows, rich in hits. Any-hit rate of the full collection: about 17%. Calls come from the whole dose curve; as a rule, active = well fitted curve in the direction sought with a large enough effect; inconclusive = small, poorly fitted or top-dose-only effect, or another doubt; inactive = no such curve, though single readings can be large; an effect the other way counts as inactive or inconclusive. Potency is the fitted concentration of half-maximal effect.

For CC(C)(C)n1nnnc1CN1CCN(C(c2ccccc2)c2ccccc2)CC1 the results were TGFb SMAD3 inh inconclusive, TDP1 cell noCPT 18µM*, HepG2 viability -10%, HT1080NT lethal -18%, TDP1 cell CPT inconclusive and HT1080 IDH1KD tx -17%.
`O=C(CNC(=O)c1ccco1)OCc1ccccc1F` gave TGFb SMAD3 inh -8%, TDP1 cell noCPT 0%, HepG2 viability -37%, HT1080NT lethal -1%, TDP1 cell CPT 13% and HT1080 IDH1KD tx 17%.
`CCCC(C)(C)C(=O)N1CCC1(C)C(=O)Nc1cccc2ccccc12` (stereo unspecified) gave TGFb SMAD3 inh -17%, TDP1 cell noCPT 10µM*, HepG2 viability -7%, HT1080NT lethal -7%, TDP1 cell CPT 21µM* and HT1080 IDH1KD tx -25%.
Screening O=C(COC(=O)Cn1cc(C(F)(F)F)ccc1=O)Nc1ccccc1 returned TGFb SMAD3 inh 1%, TDP1 cell noCPT -2%, HepG2 viability 0%, HT1080NT lethal 0%, TDP1 cell CPT -20% and HT1080 IDH1KD tx 5%.
Cc1cccc(N2CCN(C(=O)CCS(=O)(=O)c3ccc4c(c3)CC(=O)N4C)CC2C)c1 (stereo unspecified) was read as TGFb SMAD3 inh -12%, TDP1 cell noCPT inconclusive, HepG2 viability -1% and TDP1 cell CPT 16µM*.
Screening CCCNC(=O)c1ccccc1NC(=O)CN(c1ccccc1)S(=O)(=O)N(C)C returned TGFb SMAD3 inh -19%, TDP1 cell noCPT -23%, HepG2 viability -18%, HT1080NT lethal 19%, TDP1 cell CPT 0% and HT1080 IDH1KD tx 18%.
`COc1ccc(C(C(=O)NCc2ccccc2)n2c(=O)c(-c3ccco3)nc3ccccc32)cc1` (stereo unspecified) gave TDP1 cell noCPT inconclusive, HT1080NT lethal inconclusive, TDP1 cell CPT inconclusive and HT1080 IDH1KD tx 21µM*.
O=C(CCCCCNC(=O)c1ccccc1Cl)N/N=C/c1ccco1 was read as TGFb SMAD3 inh -13%, TDP1 cell noCPT -1%, HepG2 viability 2%, HT1080NT lethal 2%, TDP1 cell CPT 5% and HT1080 IDH1KD tx 6%.
For COc1cccc(OC)c1C(=O)NCCSC1CCCCC1 the results were TGFb SMAD3 inh -9%, TDP1 cell noCPT 18µM*, HepG2 viability -2%, HT1080NT lethal 1%, TDP1 cell CPT 13µM* and HT1080 IDH1KD tx 3%.
For COc1ccc(NC(=O)c2cc3c(=O)n(Cc4cccs4)ccc3nc2C)c(OC)c1 the results were TGFb SMAD3 inh inconclusive, TDP1 cell noCPT inconclusive, HepG2 viability -8% and TDP1 cell CPT 16µM*.
Cc1cc(N2CCCCC2)nc2ccc(NC(=O)c3ccc(Br)o3)cc12 was read as TGFb SMAD3 inh -17%, TDP1 cell noCPT inconclusive, HepG2 viability -28%, HT1080NT lethal inconclusive, TDP1 cell CPT inconclusive and HT1080 IDH1KD tx inconclusive.
For CC(=O)c1c(COC(=O)c2ccc(F)cc2)nc2ccccc2[n+]1[O-] the results were TGFb SMAD3 inh inconclusive, TDP1 cell noCPT -9%, HepG2 viability -44%, HT1080NT lethal 17%, TDP1 cell CPT -12% and HT1080 IDH1KD tx 4%.
Screening CCOC(=O)C1=C(C)N(c2ccc(OC)cc2)C(=O)/C1=C\c1ccc(O)c(OCC)c1 returned TGFb SMAD3 inh inconclusive, TDP1 cell noCPT inconclusive, HepG2 viability -56%, HT1080NT lethal 0%, TDP1 cell CPT 23µM* and HT1080 IDH1KD tx -5%.
For O=[N+]([O-])c1ccc(/C=N/Nc2ccnc3cc(Cl)ccc23)o1 the results were TGFb SMAD3 inh inconclusive, TDP1 cell noCPT 16µM*, HepG2 viability 20µM*, HT1080NT lethal inconclusive, TDP1 cell CPT 15µM* and HT1080 IDH1KD tx inconclusive.
For O=C(/C=C/c1ccc(Cl)cc1)NC(=S)Nc1ccc(CN2CCOCC2)cc1 the results were TGFb SMAD3 inh 0%, TDP1 cell noCPT 23µM*, HepG2 viability 3%, HT1080NT lethal 0%, TDP1 cell CPT inconclusive and HT1080 IDH1KD tx 1%.
Screening COc1ccc(C2Nc3ccccc3C(=O)N2c2ccccc2F)cc1COc1ccc(NC(C)=O)cc1 (stereo unspecified) returned TGFb SMAD3 inh 0%, TDP1 cell noCPT 18µM*, HepG2 viability -4% and TDP1 cell CPT 11µM*.
`CCOc1cccc2sc(=NC(=O)CCS(=O)(=O)c3ccc(F)cc3)n(C)c12` gave TGFb SMAD3 inh 6%, TDP1 cell noCPT 16µM*, HepG2 viability -26%, HT1080NT lethal -1%, TDP1 cell CPT inconclusive and HT1080 IDH1KD tx -4%.
Screening Cc1ccc(NC(=O)c2ncn(CCCN(C)CCc3ccccn3)n2)cc1C returned TGFb SMAD3 inh -15%, TDP1 cell noCPT -22%, HepG2 viability -7%, HT1080NT lethal -3%, TDP1 cell CPT -25% and HT1080 IDH1KD tx -2%.
`CCCS(=O)(=O)c1ncc(Cl)c(C(=O)N2CCN(c3ccc(OC)cc3)CC2)n1` gave TGFb SMAD3 inh 4µM*, TDP1 cell noCPT 3.7µM*, HepG2 viability 4.5µM* and TDP1 cell CPT 2.1µM*.
For O=C(Cc1c(F)cccc1Cl)NNC(=O)c1ccccc1Cl the results were TGFb SMAD3 inh -1%, TDP1 cell noCPT 12%, HepG2 viability 4%, HT1080NT lethal 4%, TDP1 cell CPT -7% and HT1080 IDH1KD tx -1%.
COc1ccc(S(=O)(=O)N2CCc3ccccc32)cc1C(=O)Nc1cccnc1 was read as TGFb SMAD3 inh 0%, TDP1 cell noCPT -14%, HepG2 viability 3%, HT1080NT lethal -3%, TDP1 cell CPT 6% and HT1080 IDH1KD tx -16%.
O=C(O)CCC(=O)c1ccc2c(c1)OCCO2 was read as TGFb SMAD3 inh -6%, TDP1 cell noCPT -2%, HepG2 viability 1%, HT1080NT lethal 0%, TDP1 cell CPT -13% and HT1080 IDH1KD tx -1%.
`COc1ccc(C(=O)COC(=O)C2CCN(c3ccc(C(F)(F)F)cn3)CC2)c(OC)c1` gave TGFb SMAD3 inh -2%, TDP1 cell noCPT 21µM*, HepG2 viability -25%, HT1080NT lethal 18%, TDP1 cell CPT inconclusive and HT1080 IDH1KD tx 14%.
Screening NS(=O)(=O)c1ccc(N2N=C(c3ccccc3)CC2c2ccccc2)cc1 (stereo unspecified) returned TGFb SMAD3 inh inconclusive, TDP1 cell noCPT inconclusive, HepG2 viability -104%, HT1080NT lethal inconclusive, TDP1 cell CPT inconclusive and HT1080 IDH1KD tx inconclusive.

Screens (PubChem)
